Data from PubChem BioAssay AID493169 (National Center for Advancing Translational Sciences (NCATS), 2011).
Records with an inconclusive call do not appear. Where a call stands in place of a potency, no number is given. Activity calls are given as the source filed them. The call rests on the fitted dose curve; in most records, active means well fitted inhibition curve with a large enough effect; inconclusive means small, poorly fitted or top-dose-only effect; inactive means flat fitted curve, though single readings scatter.

Test: CHOP2 Reporter Counterscreen Assay for Inhibitors of Ubiquitin-specific Protease USP2a;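 further: activated enterokinase alone at 50 pM in a cell-free format rather than USP2a or CHOP2; nearly all actives have a fitted effect of over 55% in size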
Details: purified enterokinase, fluorogenic substrate, 485/531 nm; series mostly up to 38.3 µM
Procedure, shortened: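 Cell-free counterscreen with pre-activated enterokinase alone (50 pM final) in 20mM Tris-HCl pH 8.0, 2mM CaCl2, 2mM beta-mercaptoethanol, 0.05% CHAPS; compound preincubation 30 min RT, reporter substrate 25nM final, fluorescence read after 10 min (Ex 485/Em 531).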
Potency means the concentration at half of the fitted maximal effect.

| SMILES | Potency |
| --- | --- |
| O=C1Nc2ccccc2SC(c2ccccc2)C1O (configuration not stated) | 7.94 µM (active) |
| Cc1ccc(C2=[N+]([O-])C(C)N(O)C2(C)C)o1 (configuration not stated) | inactive |
| COc1ccc(C(=O)N/C(=C\c2cccs2)C(=O)N2CCN(C)CC2)cc1OC | inactive |
| CCCn1c(N2CCN(Cc3cccc(C)c3)CC2)nc2c1c(=O)[nH]c(=O)n2C | inactive |
| CC(C)CC(c1nnnn1CC1CCCO1)N1CCN(c2nc3ccccc3s2)CC1 (configuration not stated) | inactive |
| C=CCn1c(Br)nc2c1c(=O)n(C)c(=O)n2C | inactive |
| O=C(NCCC1=CCCCC1)C1CCCN(S(=O)(=O)c2cnc[nH]2)C1 (configuration not stated) | inactive |
| O=C(COC(=O)c1cccc(S(=O)(=O)N2CCc3ccccc32)c1)NC1CCS(=O)(=O)C1 (configuration not stated) | inactive |
| CCOC(=O)c1sc(NC(=O)Nc2ccccc2)cc1C | inactive |
| COC1=CCC2([N+](=O)[O-])CN(CCO)CC1([N+](=O)[O-])C2 (configuration not stated) | inactive |
| Cc1cc(C)cc(NC(=O)CSc2nc3c(c(=O)[nH]2)CN(Cc2ccc(F)cc2)CC3)c1 | inactive |
| CCOC(=O)c1ccc(NC(=O)C2=C(C)Nc3nc(CCCO)nn3C2c2cccc(C)c2)cc1 (configuration not stated) | inactive |
| CCCc1nc(SCC(N)=O)[nH]c(=O)c1CC | inactive |
| COc1ccccc1-n1c(SCC(=O)Nc2ccc(C)cc2)nc(O)cc1=O | inactive |
| O=C(Nc1nnc(-c2ccco2)s1)C1CCCCC1 | inactive |
| Cc1ccc(NS(=O)(=O)c2cccc(C(=O)OCC(=O)NCc3ccco3)c2)cc1 | 10 µM (active) |
| COc1ccc(N(C(=O)C(C)C)S(=O)(=O)c2ccc(Cl)cc2)cc1 | inactive |
